# Measured values reported in the supplement of paper PMC8728848.
# The full list was thinned out, with the strongest signals kept by preference.
# B1: Nc3LysM-2 (protein)
# chain: AHVLQARQSVSCDFATAANTGDTCASFAAAWGITEAAFAKLNPGVSCPGNLIAGSEYCVIGTVSTGAPTTTKAATTSTTPPTTTTTTKATTLSTSTTSVSPTGPSPQMPSITSTCNKFYQVQSGDGCWSIEQAQGVSASDFMAWNKAVDAQCDNLWLGYYVCVGVKGGSSPPPTTTTKPASSSAPTPQMPNTVSNCKKFHKVVSGDGCWAIEQAAGISASDFAKWNPYVDAACDNLWLGYYVCIGV
# Columns and labels:
# Assay in all cases: glycan array binding signal (z-score within array); higher = stronger binding
# Conditions in all cases: glycan notation: IUPAC condensed, linker removed
# Glc(a1-4)Glc = target: Glc(a1-4)Glc
# Procedure, shortened: (§1)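 Glycan array binding is given as a within-array Z-score, which can be read as non-binding when negative. The arrays, 3228 of them, came from the Consortium for Functional Glycomics database and were retained only where the protein sequence was available. Z-scores were averaged across arrays of the same protein sequence at different concentrations or buffers and across linkers.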
# Glc(b1-4)Glc = target: Glc(b1-4)Glc
# Procedure, shortened: as §1
# GlcA(b1-6)Gal = target: GlcA(b1-6)Gal
# Procedure, shortened: as §1
# [1] = target: GlcA3S(b1-3)Gal(b1-4)GlcNAc(b1-2)Man
# Procedure, shortened: as §1
# [2] = target: GlcNAc(b1-2)Man(a1-3)[GlcNAc(b1-4)][GlcNAc(b1-2)Man(a1-6)]Man(b1-4)GlcNAc(b1-4)[Fuc(a1-6)]GlcNAc
# Procedure, shortened: as §1
# [3] = target: GlcNAc(b1-3)Gal(b1-4)GlcNAc(b1-3)Gal(b1-4)GlcNAc
# Procedure, shortened: as §1
# [4] = target: GlcNAc(b1-3)Gal(b1-4)GlcNAc(b1-3)Gal(b1-4)GlcNAc(b1-2)Man(a1-3)[GlcNAc(b1-3)Gal(b1-4)GlcNAc(b1-3)Gal(b1-4)GlcNAc(b1-2)Man(a1-6)]Man(b1-4)GlcNAc(b1-4)[Fuc(a1-6)]GlcNAc
# Procedure, shortened: as §1
# [5] = target: GlcNAc(b1-3)Gal(b1-4)GlcNAc(b1-3)Gal(b1-4)GlcNAc(b1-3)Gal(b1-4)GlcNAc(b1-2)Man(a1-3)[GlcNAc(b1-3)Gal(b1-4)GlcNAc(b1-3)Gal(b1-4)GlcNAc(b1-3)Gal(b1-4)GlcNAc(b1-2)Man(a1-6)]Man(b1-4)GlcNAc(b1-4)GlcNAc
# Procedure, shortened: as §1
# [6] = target: GlcNAc(b1-3)Gal(b1-4)GlcNAc(b1-3)Gal(b1-4)GlcNAc(b1-3)Gal(b1-4)GlcNAc(b1-3)Gal(b1-4)GlcNAc(b1-2)Man(a1-3)[GlcNAc(b1-3)Gal(b1-4)GlcNAc(b1-3)Gal(b1-4)GlcNAc(b1-3)Gal(b1-4)GlcNAc(b1-3)Gal(b1-4)GlcNAc(b1-2)Man(a1-6)]Man(b1-4)GlcNAc(b1-4)GlcNAc
# Procedure, shortened: as §1
# [7] = target: GlcNAc(b1-4)GlcNAc(b1-4)GlcNAc(b1-4)GlcNAc(b1-4)GlcNAc
# Procedure, shortened: as §1
# Man(a1-6)Man = target: Man(a1-6)Man
# Procedure, shortened: as §1
# [8] = target: Neu5Ac(a2-3)Gal(b1-3)GlcNAc
# Procedure, shortened: as §1
# [9] = target: Neu5Ac(a2-3)Gal(b1-4)GlcNAc(b1-2)Man
# Procedure, shortened: as §1
# [10] = target: Neu5Ac(a2-3)Gal(b1-4)GlcNAc(b1-3)Gal(b1-4)GlcNAc(b1-2)Man(a1-3)[Neu5Ac(a2-3)Gal(b1-4)GlcNAc(b1-3)Gal(b1-4)GlcNAc(b1-2)Man(a1-6)]Man(b1-4)GlcNAc(b1-4)GlcNAc
# Procedure, shortened: as §1
# [11] = target: Neu5Ac(a2-3)Gal(b1-4)GlcNAc(b1-3)Gal(b1-4)GlcNAc(b1-3)[Neu5Ac(a2-3)Gal(b1-4)GlcNAc(b1-3)Gal(b1-4)GlcNAc(b1-6)]GalNAc
# Procedure, shortened: as §1
# [12] = target: Neu5Ac(a2-3)Gal(b1-4)[Fuc(a1-3)]GlcNAc(b1-2)Man
# Procedure, shortened: as §1
# [13] = target: Neu5Ac(a2-3)Gal(b1-4)[Fuc(a1-3)]GlcNAc(b1-6)[Neu5Ac(a2-3)Gal(b1-3)]GalNAc
# Procedure, shortened: as §1
# [14] = target: Neu5Ac(a2-3)Gal6S(b1-4)GlcNAc
# Procedure, shortened: as §1
# Neu5Ac(a2-3)GalNAc = target: Neu5Ac(a2-3)GalNAc
# Procedure, shortened: as §1
# [15] = target: Neu5Ac(a2-3)[Neu5Ac(a2-6)]GalNAc
# Procedure, shortened: as §1
# [16] = target: Neu5Ac(a2-6)Gal(b1-4)GlcNAc(b1-2)Man
# Procedure, shortened: as §1
# [17] = target: Neu5Ac(a2-6)Gal(b1-4)GlcNAc(b1-2)Man(a1-3)[Gal(b1-4)GlcNAc(b1-2)Man(a1-6)]Man(b1-4)GlcNAc(b1-4)GlcNAc
# Procedure, shortened: as §1
# [18] = target: Neu5Ac(a2-6)Gal(b1-4)GlcNAc(b1-3)Gal(b1-4)[Fuc(a1-3)]GlcNAc(b1-3)Gal(b1-4)[Fuc(a1-3)]GlcNAc
# Procedure, shortened: as §1
# [19] = target: Neu5Ac(a2-6)GalNAc(b1-4)GlcNAc6S
# Procedure, shortened: as §1
# [20] = target: Neu5Ac(a2-8)Neu5Ac(a2-8)Neu5Ac(a2-8)Neu5Ac(a2-3)[GalNAc(b1-4)]Gal(b1-4)Glc
# Procedure, shortened: as §1
# [21] = target: Neu5Gc(a2-3)Gal(b1-3)GlcNAc
# Procedure, shortened: as §1
# [22] = target: Neu5Gc(a2-3)Gal(b1-4)GlcNAc
# Procedure, shortened: as §1
# [23] = target: Neu5Gc(a2-3)Gal(b1-4)GlcNAc(b1-3)Gal(b1-4)GlcNAc(b1-2)Man(a1-3)[Neu5Gc(a2-3)Gal(b1-4)GlcNAc(b1-3)Gal(b1-4)GlcNAc(b1-2)Man(a1-6)]Man(b1-4)GlcNAc(b1-4)GlcNAc
# Procedure, shortened: as §1
binder,measurement,setting,value
B1,glycan array binding signal (z-score),Glc(a1-4)Glc,-0.04
same,glycan array binding signal (z-score),Glc(b1-4)Glc,-1.11
same,glycan array binding signal (z-score),GlcA(b1-6)Gal,2.36
same,glycan array binding signal (z-score),[1],0.714
same,glycan array binding signal (z-score),[2],-0.543
same,glycan array binding signal (z-score),[3],0.247
same,glycan array binding signal (z-score),[4],3.4
same,glycan array binding signal (z-score),[5],-0.959
same,glycan array binding signal (z-score),[6],-0.307
same,glycan array binding signal (z-score),[7],3.61
same,glycan array binding signal (z-score),Man(a1-6)Man,0.852
same,glycan array binding signal (z-score),[8],0.767
same,glycan array binding signal (z-score),[9],0.06
same,glycan array binding signal (z-score),[10],4.26
same,glycan array binding signal (z-score),[11],-0.674
same,glycan array binding signal (z-score),[12],-0.075
same,glycan array binding signal (z-score),[13],2.08
same,glycan array binding signal (z-score),[14],-0.155
same,glycan array binding signal (z-score),Neu5Ac(a2-3)GalNAc,-1.24
same,glycan array binding signal (z-score),[15],0.668
same,glycan array binding signal (z-score),[16],0.422
same,glycan array binding signal (z-score),[17],-0.256
same,glycan array binding signal (z-score),[18],0.118
same,glycan array binding signal (z-score),[19],-2.04
same,glycan array binding signal (z-score),[20],0.938
same,glycan array binding signal (z-score),[21],0.959
same,glycan array binding signal (z-score),[22],-0.122
same,glycan array binding signal (z-score),[23],-0.459
